Assay results taken from the supplement of paper PMC8728848.
The full list was thinned out, with the strongest signals kept by preference.

Legend:
Assay in all cases: glycan array binding signal (z-score within array); higher = stronger binding
Details in all cases: glycan notation: IUPAC condensed, linker removed
[1] = biological target: Fuc(a1-2)Gal(b1-3)[Fuc(a1-4)]GlcNAc(b1-2)Man(a1-3)[Fuc(a1-2)Gal(b1-3)[Fuc(a1-4)]GlcNAc(b1-2)Man(a1-6)]Man(b1-4)GlcNAc(b1-4)[Fuc(a1-6)]GlcNAc(b1-4)[Fuc(a1-6)]GlcNAc
Summary of the method: (§1)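 The Consortium for Functional Glycomics database supplied 3228 glycan arrays, of which those lacking an available protein sequence were dropped. The binding signal, a within-array Z-score, was averaged across arrays of the same protein sequence and across linkers. Negative scores can be read as non-binding.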

[2] = biological target: Fuc(a1-2)Gal6S(b1-4)Glc
Summary of the method: as §1

[3] = biological target: Fuc(a1-2)[Gal(a1-3)]Gal(b1-3)GlcNAc(b1-2)Man(a1-3)[Fuc(a1-2)[Gal(a1-3)]Gal(b1-3)GlcNAc(b1-2)Man(a1-6)]Man(b1-4)GlcNAc(b1-4)[Fuc(a1-6)]GlcNAc
Summary of the method: as §1

[4] = biological target: Fuc(a1-2)[Gal(a1-3)]Gal(b1-3)GlcNAc(b1-6)GalNAc
Summary of the method: as §1

[5] = biological target: Fuc(a1-2)[Gal(a1-3)]Gal(b1-4)GlcNAc(b1-2)Man(a1-3)[Fuc(a1-2)[Gal(a1-3)]Gal(b1-4)GlcNAc(b1-2)Man(a1-6)]Man(b1-4)GlcNAc(b1-4)[Fuc(a1-6)]GlcNAc
Summary of the method: as §1

[6] = biological target: Fuc(a1-2)[Gal(a1-3)]Gal(b1-4)GlcNAc(b1-3)[Fuc(a1-2)[Gal(a1-3)]Gal(b1-4)GlcNAc(b1-6)]GalNAc
Summary of the method: as §1

[7] = biological target: Fuc(a1-2)[Gal(a1-3)]Gal(b1-4)GlcNAc(b1-6)GalNAc
Summary of the method: as §1

[8] = biological target: Fuc(a1-2)[Gal(a1-4)]Gal(b1-4)GlcNAc
Summary of the method: as §1

[9] = biological target: Fuc(a1-2)[GalNAc(a1-3)]Gal(b1-3)GalNAc(a1-3)[Fuc(a1-2)]Gal(b1-4)GlcNAc
Summary of the method: as §1

[10] = biological target: Fuc(a1-2)[GalNAc(a1-3)]Gal(b1-3)GlcNAc(b1-2)Man(a1-3)[Fuc(a1-2)[GalNAc(a1-3)]Gal(b1-3)GlcNAc(b1-2)Man(a1-6)]Man(b1-4)GlcNAc(b1-4)[Fuc(a1-6)]GlcNAc
Summary of the method: as §1

[11] = biological target: Fuc(a1-3)[Gal(b1-4)]GlcNAc(b1-3)Gal(b1-4)[Fuc(a1-3)]GlcNAc
Summary of the method: as §1

[12] = biological target: Fuc(a1-3)[Gal(b1-4)]GlcNAc(b1-3)Gal(b1-4)[Fuc(a1-3)]GlcNAc(b1-3)Gal(b1-4)[Fuc(a1-3)]GlcNAc
Summary of the method: as §1

[13] = biological target: Gal(b1-3)GalNAc(a1-3)[Fuc(a1-2)]Gal(b1-4)Glc
Summary of the method: as §1

[14] = biological target: Gal(b1-3)GlcNAc(b1-2)Man(a1-3)[Gal(b1-3)GlcNAc(b1-2)Man(a1-6)]Man(b1-4)GlcNAc(b1-4)[Fuc(a1-6)]GlcNAc
Summary of the method: as §1

[15] = biological target: Gal(b1-3)GlcNAc(b1-2)Man(a1-3)[GlcNAc(b1-4)][Gal(b1-3)GlcNAc(b1-2)Man(a1-6)]Man(b1-4)GlcNAc(b1-4)GlcNAc
Summary of the method: as §1

[16] = biological target: Gal(b1-3)GlcNAc(b1-2)[Gal(b1-3)GlcNAc(b1-6)]Man(a1-6)[Gal(b1-3)GlcNAc(b1-2)Man(a1-3)]Man(b1-4)GlcNAc(b1-4)GlcNAc
Summary of the method: as §1

[17] = biological target: Gal(b1-3)GlcNAc(b1-3)Gal(b1-4)GlcNAc(b1-3)Gal(b1-4)GlcNAc(b1-2)[Gal(b1-3)GlcNAc(b1-3)Gal(b1-4)GlcNAc(b1-3)Gal(b1-4)GlcNAc(b1-6)]Man(a1-6)[Gal(b1-3)GlcNAc(b1-3)Gal(b1-4)GlcNAc(b1-3)Gal(b1-4)GlcNAc(b1-2)Man(a1-3)]Man(b1-4)GlcNAc(b1-4)[Fuc(a1-6)]GlcNAc
Summary of the method: as §1

[18] = biological target: Gal(b1-4)Glc
Summary of the method: as §1

[19] = biological target: Gal(b1-4)GlcNAc(b1-2)Man(a1-3)Man(b1-4)GlcNAc(b1-4)GlcNAc
Summary of the method: as §1

[20] = biological target: Gal(b1-4)GlcNAc(b1-2)Man(a1-3)[Gal(b1-4)GlcNAc(b1-2)Man(a1-6)][GlcNAc(b1-4)]Man(b1-4)GlcNAc(b1-4)[Fuc(a1-6)]GlcNAc
Summary of the method: as §1

[21] = biological target: Gal(b1-4)GlcNAc(b1-3)Gal(b1-3)GlcNAc
Summary of the method: as §1

[22] = biological target: Gal(b1-4)GlcNAc(b1-3)Gal(b1-4)GlcNAc(b1-2)[Gal(b1-4)GlcNAc(b1-3)Gal(b1-4)GlcNAc(b1-6)]Man(a1-6)[Gal(b1-4)GlcNAc(b1-3)Gal(b1-4)GlcNAc(b1-2)Man(a1-3)]Man(b1-4)GlcNAc(b1-4)GlcNAc
Summary of the method: as §1

[23] = biological target: Gal(b1-4)GlcNAc(b1-3)Gal(b1-4)GlcNAc(b1-3)Gal(b1-4)GlcNAc(b1-3)Gal(b1-4)GlcNAc(b1-3)Gal(b1-4)GlcNAc(b1-2)[Gal(b1-4)GlcNAc(b1-3)Gal(b1-4)GlcNAc(b1-3)Gal(b1-4)GlcNAc(b1-3)Gal(b1-4)GlcNAc(b1-3)Gal(b1-4)GlcNAc(b1-6)]Man(a1-6)[Gal(b1-4)GlcNAc(b1-3)Gal(b1-4)GlcNAc(b1-3)Gal(b1-4)GlcNAc(b1-3)Gal(b1-4)GlcNAc(b1-3)Gal(b1-4)GlcNAc(b1-2)Man(a1-3)]Man(b1-4)GlcNAc(b1-4)[Fuc(a1-6)]GlcNAc
Summary of the method: as §1

[24] = biological target: Gal(b1-4)GlcNAc(b1-3)GalNAc
Summary of the method: as §1

[25] = biological target: Gal3S4S(b1-4)GlcNAc
Summary of the method: as §1

[26] = biological target: Gal6S(b1-3)GlcNAc6S
Summary of the method: as §1

[27] = biological target: Gal6S(b1-4)Glc6S
Summary of the method: as §1

[28] = biological target: Gal6S(b1-4)GlcNAc
Summary of the method: as §1

[29] = biological target: Gal6S(b1-4)GlcNAc6S
Summary of the method: as §1

[30] = biological target: GlcNAc(a1-4)Gal(b1-4)GalNAc
Summary of the method: as §1

B1: Cohesin-hLangerin (Homo sapiens) (protein)
chain: LDDLDAVRIKVDTVNAKPGDTVRIPVRFSGIPSKGIANCDFVYSYDPNVLEIIEIEPGDIIVDPNPDKSFDTAVYPDRKIIVFLFAEDSGTGAYAITKDGVFATIVAKVKEGAPNGLSVIKFVEVGGFANNDLVEQKTQFFDGGANVGDTTEPATPTTPVTTPTTTDDLDAASYPRFMGTISDVKTNVQLLKGRVDNISTLDSEIKKNSDGMEAAGVQIQMVNESLGYVRSQFLKLKTSVEKANAQIQILTRSWEEVSTLNAQIPELKSDLEKASALNTKIRALQGSLENMSKLLKRQNDILQVVSQGWKYFKGNFYYFSLIPKTWYSAEQFCVSRNSHLTSVTSESEQEFLYKTAGGLIYWIGLTKAGMEGDWSWVDDTPFNKVQSARFWIPGEPNNAGNNEHCGNIKAPSLQAWNDAPCDKTFLFICKRPYVPSEPHHHHHH
Question: What does the source list for B1?
Answer: glycan array binding signal (z-score) [1]: 0.805; glycan array binding signal (z-score) [2]: -0.399; glycan array binding signal (z-score) [3]: 3.97; glycan array binding signal (z-score) [4]: -0.238; glycan array binding signal (z-score) [5]: 3.4; glycan array binding signal (z-score) [6]: 1.3; glycan array binding signal (z-score) [7]: -0.388; glycan array binding signal (z-score) [8]: -0.301; glycan array binding signal (z-score) [9]: -0.411; glycan array binding signal (z-score) [10]: 2.27; glycan array binding signal (z-score) [11]: -0.026; glycan array binding signal (z-score) [12]: -0.424; glycan array binding signal (z-score) [13]: -0.311; glycan array binding signal (z-score) [14]: 0.003; glycan array binding signal (z-score) [15]: 4.37; glycan array binding signal (z-score) [16]: 4.81; glycan array binding signal (z-score) [17]: 5.37; glycan array binding signal (z-score) [18]: -0.309; glycan array binding signal (z-score) [19]: -0.352; glycan array binding signal (z-score) [20]: -0.449; glycan array binding signal (z-score) [21]: -0.419; glycan array binding signal (z-score) [22]: 3.41; glycan array binding signal (z-score) [23]: 0.332; glycan array binding signal (z-score) [24]: -0.438; glycan array binding signal (z-score) [25]: -0.417; glycan array binding signal (z-score) [26]: 5.12; glycan array binding signal (z-score) [27]: 4; glycan array binding signal (z-score) [28]: 3.76; glycan array binding signal (z-score) [29]: 4.85; glycan array binding signal (z-score) [30]: -0.401
